Tests used:
Test in all cases: DAPPL (digital affinity profiling via proximity ligation, sequencing); 10 mM Tris-HCl pH 7.5, 50 mM NaCl, 1 mM DTT, 4% glycerol, room temperature, 30 min; GST-TFs on glutathione beads, 16-mer random dsDNA library, 0.1% formaldehyde crosslink after washing; high values mean tight binding
Conditions in all cases: protein: recombinant; tags: N-terminal GST; dsDNA, one strand shown
FLI1 = biological target: T1, FLI1 (Homo sapiens, UniProt Q01543 1-452)
T1 sequence: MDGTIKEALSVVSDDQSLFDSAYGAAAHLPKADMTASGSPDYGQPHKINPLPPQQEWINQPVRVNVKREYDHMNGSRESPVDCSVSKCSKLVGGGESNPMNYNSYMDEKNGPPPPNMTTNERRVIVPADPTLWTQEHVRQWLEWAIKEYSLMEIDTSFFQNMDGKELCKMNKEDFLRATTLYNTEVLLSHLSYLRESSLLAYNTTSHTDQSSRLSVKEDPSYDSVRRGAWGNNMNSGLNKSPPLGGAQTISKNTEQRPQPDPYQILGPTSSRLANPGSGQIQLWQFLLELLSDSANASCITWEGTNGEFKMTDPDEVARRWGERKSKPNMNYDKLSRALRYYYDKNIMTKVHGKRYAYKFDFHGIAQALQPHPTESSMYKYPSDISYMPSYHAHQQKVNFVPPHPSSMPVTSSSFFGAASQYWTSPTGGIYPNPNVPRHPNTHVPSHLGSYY
How it was run: (§1)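 Each value of binding signal is a hexamer's read frequency for a factor divided by the same hexamer's frequency in the tag-only sample. Barcoded, bead-captured GST fusions of human transcription factors made in yeast were pooled with that sample and incubated with 200 nmole of a random double-stranded 16-mer DNA library in Tris/NaCl/DTT/glycerol buffer at room temperature for 30 min. Washing, 0.1% formaldehyde crosslinking, proximity ligation, PCR and Illumina NextSeq500 sequencing followed.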

ELK1 = biological target: T2, ELK1 (Homo sapiens, UniProt P19419 1-428)
T2 sequence: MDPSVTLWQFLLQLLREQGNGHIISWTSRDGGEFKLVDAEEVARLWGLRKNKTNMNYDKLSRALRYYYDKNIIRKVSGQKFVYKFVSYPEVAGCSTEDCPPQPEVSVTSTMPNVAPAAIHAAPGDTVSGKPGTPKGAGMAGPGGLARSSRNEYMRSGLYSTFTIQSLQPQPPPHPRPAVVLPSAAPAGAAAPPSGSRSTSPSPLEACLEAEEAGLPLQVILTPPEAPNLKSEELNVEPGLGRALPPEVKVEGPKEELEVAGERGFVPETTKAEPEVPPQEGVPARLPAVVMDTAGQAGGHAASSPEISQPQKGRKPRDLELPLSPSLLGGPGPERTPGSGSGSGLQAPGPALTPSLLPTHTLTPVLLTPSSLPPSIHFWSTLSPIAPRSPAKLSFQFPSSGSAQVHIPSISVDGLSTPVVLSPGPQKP
How it was run: as §1

GABPA = biological target: T3, GABPA (Homo sapiens, UniProt Q06546 1-454)
T3 sequence: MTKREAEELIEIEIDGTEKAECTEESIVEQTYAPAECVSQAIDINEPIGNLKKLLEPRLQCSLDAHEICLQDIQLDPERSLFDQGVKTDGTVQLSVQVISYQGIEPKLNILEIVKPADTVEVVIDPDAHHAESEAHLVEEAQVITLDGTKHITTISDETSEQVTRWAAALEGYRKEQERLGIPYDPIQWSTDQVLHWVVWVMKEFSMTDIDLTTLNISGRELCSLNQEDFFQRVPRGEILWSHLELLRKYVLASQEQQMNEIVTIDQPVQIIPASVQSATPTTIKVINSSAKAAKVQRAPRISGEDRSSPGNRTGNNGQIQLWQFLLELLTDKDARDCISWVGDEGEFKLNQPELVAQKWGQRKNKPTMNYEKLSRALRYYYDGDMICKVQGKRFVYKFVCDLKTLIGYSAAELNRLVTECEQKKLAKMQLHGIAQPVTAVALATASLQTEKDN
How it was run: as §1

ERG = biological target: T4, ERG (Homo sapiens, UniProt P11308 1-479)
T4 sequence: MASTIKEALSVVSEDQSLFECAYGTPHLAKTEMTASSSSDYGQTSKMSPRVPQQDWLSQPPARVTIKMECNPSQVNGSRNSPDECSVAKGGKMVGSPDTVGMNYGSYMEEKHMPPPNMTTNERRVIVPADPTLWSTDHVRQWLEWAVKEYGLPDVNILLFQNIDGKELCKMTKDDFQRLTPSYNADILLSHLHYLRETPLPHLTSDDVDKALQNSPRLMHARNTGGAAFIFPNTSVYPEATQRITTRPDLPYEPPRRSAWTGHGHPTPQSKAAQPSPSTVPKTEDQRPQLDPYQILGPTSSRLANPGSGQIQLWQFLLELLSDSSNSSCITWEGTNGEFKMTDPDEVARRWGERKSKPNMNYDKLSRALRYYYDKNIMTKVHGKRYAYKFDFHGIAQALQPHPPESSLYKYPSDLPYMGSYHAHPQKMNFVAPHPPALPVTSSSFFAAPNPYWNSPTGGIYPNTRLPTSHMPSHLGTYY
How it was run: as §1

ELF1 = ELF1 (Homo sapiens, UniProt P32519 1-619)
ELF1, sequence (P32519 whole entry): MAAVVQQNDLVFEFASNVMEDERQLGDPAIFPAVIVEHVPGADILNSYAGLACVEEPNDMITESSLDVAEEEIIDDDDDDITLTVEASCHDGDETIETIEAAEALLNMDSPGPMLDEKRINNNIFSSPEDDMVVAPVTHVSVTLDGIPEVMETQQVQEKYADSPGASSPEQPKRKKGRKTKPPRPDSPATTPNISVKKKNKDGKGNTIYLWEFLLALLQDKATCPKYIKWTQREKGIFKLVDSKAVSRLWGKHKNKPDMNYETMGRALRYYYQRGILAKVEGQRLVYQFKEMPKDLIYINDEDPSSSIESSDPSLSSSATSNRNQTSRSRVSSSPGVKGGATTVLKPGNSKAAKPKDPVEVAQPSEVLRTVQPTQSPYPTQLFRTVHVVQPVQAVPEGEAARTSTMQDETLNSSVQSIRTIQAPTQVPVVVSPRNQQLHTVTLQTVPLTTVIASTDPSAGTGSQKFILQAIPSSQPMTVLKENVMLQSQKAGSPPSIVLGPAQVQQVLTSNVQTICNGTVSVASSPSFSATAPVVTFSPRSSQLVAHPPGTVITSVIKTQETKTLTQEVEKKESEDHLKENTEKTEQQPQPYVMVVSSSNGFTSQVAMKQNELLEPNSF
How it was run: as §1

EHF = biological target: T5, EHF (Homo sapiens, UniProt Q9NZC4 1-300)
T5 sequence: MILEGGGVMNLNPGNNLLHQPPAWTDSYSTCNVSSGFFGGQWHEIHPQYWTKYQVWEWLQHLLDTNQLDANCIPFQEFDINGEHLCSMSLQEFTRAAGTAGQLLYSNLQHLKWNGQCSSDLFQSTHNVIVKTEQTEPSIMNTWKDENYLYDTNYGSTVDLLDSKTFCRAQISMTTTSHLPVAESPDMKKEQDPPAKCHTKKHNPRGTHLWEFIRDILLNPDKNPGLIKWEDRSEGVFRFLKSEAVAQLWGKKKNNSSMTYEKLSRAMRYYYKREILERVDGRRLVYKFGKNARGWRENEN
How it was run: as §1

SPI1 = SPI1 (Homo sapiens, UniProt P17947 1-270)
How it was run: as §1

SPIB = SPIB (Homo sapiens, UniProt Q01892 1-262)
SPIB, sequence (Q01892 whole entry): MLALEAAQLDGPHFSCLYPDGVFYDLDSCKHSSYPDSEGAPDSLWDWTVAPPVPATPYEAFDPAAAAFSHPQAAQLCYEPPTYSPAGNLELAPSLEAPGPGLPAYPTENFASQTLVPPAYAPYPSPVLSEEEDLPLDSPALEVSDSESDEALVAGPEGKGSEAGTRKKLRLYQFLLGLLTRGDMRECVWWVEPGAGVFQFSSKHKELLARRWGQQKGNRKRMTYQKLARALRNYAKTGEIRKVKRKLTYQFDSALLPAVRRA
How it was run: as §1

ELK3 = biological target: T6, ELK3 (Homo sapiens, UniProt P41970 1-407)
T6 sequence: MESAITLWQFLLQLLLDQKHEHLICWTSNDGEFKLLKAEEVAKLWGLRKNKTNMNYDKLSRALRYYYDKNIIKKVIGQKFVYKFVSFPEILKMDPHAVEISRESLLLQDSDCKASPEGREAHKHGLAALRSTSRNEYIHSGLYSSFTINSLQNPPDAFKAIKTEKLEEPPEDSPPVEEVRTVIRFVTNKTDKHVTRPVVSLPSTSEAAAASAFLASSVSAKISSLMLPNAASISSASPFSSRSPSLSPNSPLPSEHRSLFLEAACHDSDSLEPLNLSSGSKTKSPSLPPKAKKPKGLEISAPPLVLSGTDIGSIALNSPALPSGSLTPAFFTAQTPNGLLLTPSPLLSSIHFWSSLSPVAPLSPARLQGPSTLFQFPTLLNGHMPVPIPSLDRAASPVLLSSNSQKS
How it was run: as §1

FEV = biological target: T7, FEV (Homo sapiens, UniProt Q99581 1-238)
T7 sequence: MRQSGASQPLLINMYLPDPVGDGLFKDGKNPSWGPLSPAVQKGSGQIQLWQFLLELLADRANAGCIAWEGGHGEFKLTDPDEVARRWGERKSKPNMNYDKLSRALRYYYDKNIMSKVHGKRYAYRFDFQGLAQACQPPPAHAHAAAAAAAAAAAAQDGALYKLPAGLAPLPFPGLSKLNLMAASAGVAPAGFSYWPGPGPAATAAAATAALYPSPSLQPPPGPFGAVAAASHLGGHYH
How it was run: as §1

ETV5 = ETV5 (Homo sapiens, UniProt P41161 1-510)
ETV5, sequence (P41161 whole entry): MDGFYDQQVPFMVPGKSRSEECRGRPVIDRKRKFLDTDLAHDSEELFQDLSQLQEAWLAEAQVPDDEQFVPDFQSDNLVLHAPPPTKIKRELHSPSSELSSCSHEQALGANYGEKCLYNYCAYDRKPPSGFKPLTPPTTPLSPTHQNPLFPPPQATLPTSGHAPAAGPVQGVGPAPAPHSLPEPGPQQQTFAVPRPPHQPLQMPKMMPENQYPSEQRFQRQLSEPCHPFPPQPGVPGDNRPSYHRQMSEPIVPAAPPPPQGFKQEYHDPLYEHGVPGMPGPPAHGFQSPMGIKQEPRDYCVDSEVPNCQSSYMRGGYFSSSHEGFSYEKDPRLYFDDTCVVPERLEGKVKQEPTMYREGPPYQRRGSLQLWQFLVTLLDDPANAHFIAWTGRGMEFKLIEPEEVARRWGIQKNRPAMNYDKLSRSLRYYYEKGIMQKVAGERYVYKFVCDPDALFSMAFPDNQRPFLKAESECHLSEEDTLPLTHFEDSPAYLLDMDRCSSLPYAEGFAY
How it was run: as §1

SPIC = biological target: T8, SPIC (Homo sapiens, UniProt Q8N5J4 1-248)
T8 sequence: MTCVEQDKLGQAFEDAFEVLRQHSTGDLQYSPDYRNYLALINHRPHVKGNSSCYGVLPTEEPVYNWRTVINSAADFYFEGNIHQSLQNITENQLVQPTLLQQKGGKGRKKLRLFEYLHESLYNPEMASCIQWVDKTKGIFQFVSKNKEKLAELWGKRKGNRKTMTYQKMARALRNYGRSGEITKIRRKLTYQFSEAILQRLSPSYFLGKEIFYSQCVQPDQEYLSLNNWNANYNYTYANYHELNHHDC
How it was run: as §1

ELF4 = ELF4 (Homo sapiens, UniProt Q99607 1-663)
ELF4, sequence (Q99607 whole entry): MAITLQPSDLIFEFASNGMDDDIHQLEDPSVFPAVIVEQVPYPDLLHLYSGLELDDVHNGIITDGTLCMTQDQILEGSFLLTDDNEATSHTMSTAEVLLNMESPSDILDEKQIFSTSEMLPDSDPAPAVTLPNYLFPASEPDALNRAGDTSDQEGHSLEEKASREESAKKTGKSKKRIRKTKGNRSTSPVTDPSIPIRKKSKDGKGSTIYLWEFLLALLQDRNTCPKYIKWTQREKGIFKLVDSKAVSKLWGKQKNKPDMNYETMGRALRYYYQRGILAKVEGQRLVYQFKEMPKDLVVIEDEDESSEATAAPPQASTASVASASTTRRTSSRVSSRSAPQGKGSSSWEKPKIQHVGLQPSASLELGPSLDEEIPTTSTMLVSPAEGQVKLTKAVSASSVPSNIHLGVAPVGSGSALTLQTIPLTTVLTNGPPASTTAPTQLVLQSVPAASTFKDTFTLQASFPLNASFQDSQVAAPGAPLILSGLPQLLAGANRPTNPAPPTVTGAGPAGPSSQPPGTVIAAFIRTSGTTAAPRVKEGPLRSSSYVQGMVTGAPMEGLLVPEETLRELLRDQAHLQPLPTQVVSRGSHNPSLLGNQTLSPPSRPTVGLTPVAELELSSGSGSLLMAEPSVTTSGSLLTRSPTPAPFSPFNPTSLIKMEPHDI
How it was run: as §1

ELK4 = biological target: T9, ELK4 (Homo sapiens, UniProt P28324-2 1-405)
T9 sequence: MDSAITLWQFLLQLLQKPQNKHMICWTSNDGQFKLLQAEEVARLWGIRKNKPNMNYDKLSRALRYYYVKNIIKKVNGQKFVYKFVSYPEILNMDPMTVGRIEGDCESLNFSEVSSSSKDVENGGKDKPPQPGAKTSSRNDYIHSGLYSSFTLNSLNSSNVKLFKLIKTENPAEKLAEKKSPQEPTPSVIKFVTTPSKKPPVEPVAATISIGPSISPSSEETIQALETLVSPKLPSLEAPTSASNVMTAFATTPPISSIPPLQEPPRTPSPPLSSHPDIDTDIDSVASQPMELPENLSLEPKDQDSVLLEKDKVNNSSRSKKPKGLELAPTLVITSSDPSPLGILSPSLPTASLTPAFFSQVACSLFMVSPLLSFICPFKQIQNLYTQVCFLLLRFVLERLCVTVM
How it was run: as §1

ETV2 = biological target: T10, ETV2 (Homo sapiens, UniProt O00321 1-342)
T10 sequence: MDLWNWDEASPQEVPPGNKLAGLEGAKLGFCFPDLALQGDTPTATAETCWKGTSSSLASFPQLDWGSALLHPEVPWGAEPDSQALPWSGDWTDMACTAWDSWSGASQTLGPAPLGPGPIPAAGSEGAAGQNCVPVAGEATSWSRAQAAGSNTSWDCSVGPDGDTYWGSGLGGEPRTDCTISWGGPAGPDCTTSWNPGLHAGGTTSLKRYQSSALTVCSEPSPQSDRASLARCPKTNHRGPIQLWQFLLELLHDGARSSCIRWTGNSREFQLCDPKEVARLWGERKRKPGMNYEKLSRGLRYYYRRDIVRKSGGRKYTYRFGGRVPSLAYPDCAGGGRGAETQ
How it was run: as §1

ELF3 = biological target: T11, ELF3 (Homo sapiens, UniProt P78545 1-371)
T11 sequence: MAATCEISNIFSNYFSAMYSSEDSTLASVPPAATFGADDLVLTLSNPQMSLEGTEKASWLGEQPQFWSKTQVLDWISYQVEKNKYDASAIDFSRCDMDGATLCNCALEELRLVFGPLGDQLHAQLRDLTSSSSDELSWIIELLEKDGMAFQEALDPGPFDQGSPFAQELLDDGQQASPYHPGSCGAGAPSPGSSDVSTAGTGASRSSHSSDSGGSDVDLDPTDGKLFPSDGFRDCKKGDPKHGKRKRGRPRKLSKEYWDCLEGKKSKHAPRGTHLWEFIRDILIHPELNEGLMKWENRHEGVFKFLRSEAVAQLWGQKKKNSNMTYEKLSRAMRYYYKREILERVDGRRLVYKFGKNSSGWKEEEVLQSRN
How it was run: as §1

ETV1 = ETV1 (Homo sapiens, UniProt P50549 1-477)
ETV1, sequence (P50549 whole entry): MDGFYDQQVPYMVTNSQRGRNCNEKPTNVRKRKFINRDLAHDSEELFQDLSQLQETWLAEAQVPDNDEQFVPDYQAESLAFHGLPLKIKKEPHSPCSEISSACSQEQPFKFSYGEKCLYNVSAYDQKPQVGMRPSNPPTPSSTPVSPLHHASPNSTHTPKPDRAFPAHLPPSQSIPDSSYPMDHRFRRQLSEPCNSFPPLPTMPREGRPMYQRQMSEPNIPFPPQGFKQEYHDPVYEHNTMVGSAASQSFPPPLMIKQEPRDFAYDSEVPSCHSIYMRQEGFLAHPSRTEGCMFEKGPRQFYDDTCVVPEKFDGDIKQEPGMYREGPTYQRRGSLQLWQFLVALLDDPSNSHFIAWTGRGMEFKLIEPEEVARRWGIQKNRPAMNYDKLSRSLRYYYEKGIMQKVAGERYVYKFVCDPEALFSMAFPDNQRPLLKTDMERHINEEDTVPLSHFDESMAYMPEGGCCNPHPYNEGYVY
How it was run: as §1

CRX = CRX (Homo sapiens, UniProt O43186 1-299)
CRX, sequence (O43186 whole entry): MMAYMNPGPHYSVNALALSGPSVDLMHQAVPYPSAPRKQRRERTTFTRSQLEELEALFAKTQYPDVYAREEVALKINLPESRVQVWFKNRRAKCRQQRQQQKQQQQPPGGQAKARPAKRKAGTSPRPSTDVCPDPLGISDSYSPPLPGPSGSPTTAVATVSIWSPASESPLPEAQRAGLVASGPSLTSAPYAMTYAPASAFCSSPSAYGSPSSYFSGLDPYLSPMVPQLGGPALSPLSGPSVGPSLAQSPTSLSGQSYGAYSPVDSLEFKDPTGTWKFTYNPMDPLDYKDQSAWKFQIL
How it was run: as §1

Sequence | binding signal (FLI1) | binding signal (ELK1) | binding signal (GABPA) | binding signal (ERG) | binding signal (ELF1) | binding signal (EHF) | binding signal (SPI1) | binding signal (SPIB) | binding signal (ELK3) | binding signal (FEV) | binding signal (ETV5) | binding signal (SPIC) | binding signal (ELF4) | binding signal (ELK4) | binding signal (ETV2) | binding signal (ELF3) | binding signal (ETV1) | binding signal (CRX)
GTCACA | 1.11 fold enrichment (6-mer frequency, TF over GST control) | 1.1 fold enrichment (6-mer frequency, TF over GST control) | 1.12 fold enrichment (6-mer frequency, TF over GST control) | 1.13 fold enrichment (6-mer frequency, TF over GST control) | 1.17 fold enrichment (6-mer frequency, TF over GST control) | 1.07 fold enrichment (6-mer frequency, TF over GST control) | 1.13 fold enrichment (6-mer frequency, TF over GST control) | 1.07 fold enrichment (6-mer frequency, TF over GST control) | 1.04 fold enrichment (6-mer frequency, TF over GST control) | 1.11 fold enrichment (6-mer frequency, TF over GST control) | 1.1 fold enrichment (6-mer frequency, TF over GST control) | 1.04 fold enrichment (6-mer frequency, TF over GST control) | 1.08 fold enrichment (6-mer frequency, TF over GST control) | 1.07 fold enrichment (6-mer frequency, TF over GST control) | 1.01 fold enrichment (6-mer frequency, TF over GST control) | 1.08 fold enrichment (6-mer frequency, TF over GST control) | 1.06 fold enrichment (6-mer frequency, TF over GST control) | –
CGACAC | 1.18 fold enrichment (6-mer frequency, TF over GST control) | 1.14 fold enrichment (6-mer frequency, TF over GST control) | 1.16 fold enrichment (6-mer frequency, TF over GST control) | 1.23 fold enrichment (6-mer frequency, TF over GST control) | 1.24 fold enrichment (6-mer frequency, TF over GST control) | 1.19 fold enrichment (6-mer frequency, TF over GST control) | 1.2 fold enrichment (6-mer frequency, TF over GST control) | 1.25 fold enrichment (6-mer frequency, TF over GST control) | 1.14 fold enrichment (6-mer frequency, TF over GST control) | 1.21 fold enrichment (6-mer frequency, TF over GST control) | 1.13 fold enrichment (6-mer frequency, TF over GST control) | 1.15 fold enrichment (6-mer frequency, TF over GST control) | 1.21 fold enrichment (6-mer frequency, TF over GST control) | 1.14 fold enrichment (6-mer frequency, TF over GST control) | 1.15 fold enrichment (6-mer frequency, TF over GST control) | 1.04 fold enrichment (6-mer frequency, TF over GST control) | 1.16 fold enrichment (6-mer frequency, TF over GST control) | –
CGTTAT | 1.14 fold enrichment (6-mer frequency, TF over GST control) | 1.11 fold enrichment (6-mer frequency, TF over GST control) | 1.11 fold enrichment (6-mer frequency, TF over GST control) | 1.1 fold enrichment (6-mer frequency, TF over GST control) | 1.17 fold enrichment (6-mer frequency, TF over GST control) | 1.07 fold enrichment (6-mer frequency, TF over GST control) | 1.11 fold enrichment (6-mer frequency, TF over GST control) | 1.16 fold enrichment (6-mer frequency, TF over GST control) | 1.26 fold enrichment (6-mer frequency, TF over GST control) | 1.03 fold enrichment (6-mer frequency, TF over GST control) | 1.15 fold enrichment (6-mer frequency, TF over GST control) | 1.23 fold enrichment (6-mer frequency, TF over GST control) | 1.16 fold enrichment (6-mer frequency, TF over GST control) | 1.15 fold enrichment (6-mer frequency, TF over GST control) | 1.21 fold enrichment (6-mer frequency, TF over GST control) | 1.04 fold enrichment (6-mer frequency, TF over GST control) | – | 1.05 fold enrichment (6-mer frequency, TF over GST control)
